High-throughput results deposited in PubChem by National Center for Advancing Translational Sciences (NCATS).
Only some compounds are listed: those with a hit (about 6.4% of all), similar ones and a draw of the others.
Gal4-VP16 FLuc = counter-screen for ROR gamma inhibitors: Gal4-VP16 reporter. Potency, µM (series often up to 53.6 µM), without a hit: at the highest dose activity, negative = inhibition, hits mostly inhibitors. AID 2546. Drosophila S2 Gal4-VP16 UAS-luciferase, luminescence, 20 h. actives 3.5% (n = 310,000);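 note: Gal4-VP16 expression switched on by copper sulfate through the metallothionein promoter; nearly all actives have a fitted effect of over 50% in size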
KinaseGlo FLuc = counter-screen: inhibitors of Kinase-Glo firefly luciferase; Q27757; Kinase-Glo luciferase, ATP luminescence, 8 min; Potency, µM (highest dose often 38.3 µM), for the others: at the highest dose activity change, negative = inhibition, most hits filed as inhibitors; actives 0.28% (n = 200,000); note: nearly all actives have a fitted effect of over 60% in size
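Kinase-Glo luciferase light output from ATP and luciferin was measured with 10 uM ATP, within the enzyme's linear range. Buffer: 50 mM imidazole pH 7.2, 50 mM KCl, 7 mM MgCl2, 0.01% Tween 20, 0.05% BSA; luminescence read after 8 min at ambient temperature.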
RORgamma inh = ROR gamma (mouse) transcription inhibition; P51450; Drosophila S2 Gal4-RORgamma UAS-luciferase reporter, 20 h; Potency, µM (series often up to 53.6 µM), inactives show top-dose activity change, negative = inhibition, usual class: inhibitors; actives 5.4% (n = 310,000); AID 2551; note: nearly all actives have a fitted effect of over 60% in size
Target sequence (P51450 whole entry, looked up, the tested form may be a part): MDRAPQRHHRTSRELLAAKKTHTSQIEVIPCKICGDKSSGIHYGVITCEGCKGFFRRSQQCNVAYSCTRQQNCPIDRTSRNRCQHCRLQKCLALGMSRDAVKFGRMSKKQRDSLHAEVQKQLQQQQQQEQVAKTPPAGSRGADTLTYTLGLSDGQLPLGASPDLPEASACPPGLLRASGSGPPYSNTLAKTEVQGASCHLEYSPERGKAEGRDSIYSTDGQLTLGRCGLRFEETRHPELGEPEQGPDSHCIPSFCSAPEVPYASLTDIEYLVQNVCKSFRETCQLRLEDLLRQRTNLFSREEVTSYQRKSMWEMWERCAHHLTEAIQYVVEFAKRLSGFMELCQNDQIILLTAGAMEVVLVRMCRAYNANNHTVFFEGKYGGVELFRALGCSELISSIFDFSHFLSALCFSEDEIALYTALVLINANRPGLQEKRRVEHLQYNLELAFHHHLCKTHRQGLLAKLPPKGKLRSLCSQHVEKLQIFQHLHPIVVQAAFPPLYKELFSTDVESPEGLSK
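Compounds are pin-transferred onto Drosophila Schneider cells expressing a copper-inducible Gal4–ROR gamma transactivation domain fusion. After 1 hr, copper sulfate is added to 700 uM final; luciferase is read 20 hr later.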
Active calls of the source: *; u = inconclusive; x = no result given; [ ] = another dose, or the depositor's remark. Calls come from the whole dose curve; as a rule, active = well fitted curve in the direction sought with a large enough effect; inconclusive = small, poorly fitted or top-dose-only effect, or another doubt; inactive = no such curve, though single readings can be large; an effect the other way counts as inactive or inconclusive. % is set by controls: 0 for no effect and ±100 for the full control effect; potency is the fitted concentration of half-maximal effect.

SMILES	Gal4-VP16 FLuc	KinaseGlo FLuc	RORgamma inh
CCCOc1ccc2cc(C(=O)NCc3ccccc3)c(=O)oc2c1	-15.2%	x	-33.6%
C(=N\Nc1nc(Nc2ccccc2)nc(N2CCCCC2)n1)/c1ccco1	12.6µM*	0.2%	2.24µM*
CC(C)(C)NC(=O)NC(=O)C[n+]1ccc(Cc2ccc([N+](=O)[O-])cc2)cc1	-2.5%	x	-2.0%
CCc1cccc(CC)c1-n1c(-c2cccnc2)n[nH]c1=S	15.8µM*	-3.5%	3.55µM*
CC(Cc1ccco1)NC(=O)c1ccc(C(F)(F)F)cc1 (centres undefined)	-12.1%	x	-36.9%
COC(=O)c1cccc(Nc2nc3ccccc3nc2C)c1	12.6µM*	x	-27.4%
COc1ccc(C)cc1NC(=O)CCN1CC(C)OC(C)C1 (centres undefined)	-8.5%	-0.9%	-9.9%
Cn1c(=O)c(C(=O)NNC(=O)c2ccccc2F)c(O)c2ccccc21	u	x	17.8µM*
Cc1cccc(N2CCN(C(=O)c3c(-c4ccccc4)noc3C)CC2)c1C	0.1%	x	0.7%
O=C(CCCn1c(=S)[nH]c2ccccc2c1=O)NCCSCc1ccccc1	-5.1%[10 µM]	-1.1%	12.6µM*
COc1ccc(-n2c(=O)cnc3cnc(N4CCN(C)CC4)nc32)cc1	-2.8%	x	-12.7%
Cc1cccc(C2(c3cccc(C)c3)CC2C(=O)NCC2CCCO2)c1 (centres undefined)	-7.9%	2.9%	-20.4%
Cc1cc(C)nc(NC(=O)CSc2nc3ccccc3o2)n1	5.9%	0.0%	u
COc1ccc(-c2csc(CCn3nc(C)cc3C)n2)cc1	u	-0.2%	10µM*
C=CCOc1ccc(CNc2nccs2)cc1OCC	-19.7%	0.3%	24.7%
COc1ccc(Cc2nnc(N/N=C(\C)c3ccccc3)[nH]c2=O)cc1OC	-5.7%	x	-5.0%
Cc1cc(NCc2ccccc2)n2ncc(-c3ccccc3)c2n1	-3.9%	x	-27.0%
Cc1cccc(-c2n[nH]c(=S)n2C)c1	u	2.0%	u
CSc1nn2c(C(F)(F)F)cc(C(F)(F)F)nc2c1C(=O)O	-14.9%	x	27.4%
O=C(N/N=C/c1cn(-c2ccccc2)nc1-c1cccs1)c1ccccc1F	6.31µM*	9.1%	5.01µM*
Cc1ccc(NC(=O)CCNC(=O)c2ccc([N+](=O)[O-])cc2)cc1C	-7.6%	x	2.7%
O=C(c1cccnc1)C1CCCN(Cc2nc(Cc3ccccc3)no2)C1 (centres undefined)	5.6%	1.4%	16.5%
COc1cc(C(=O)Nc2cccc(-c3nc4ccccc4o3)c2C)cc(OC)c1OC	-0.2%	-4.5%	-26.4%
COc1ccc(NC(=O)c2cccc3cccnc23)cc1S(N)(=O)=O	1.3%	x	-33.4%
CC(C)(C)C(=O)Cn1c(=N)n(Cc2ccccc2Cl)c2ccccc21	u	14.4%	4.47µM*
SMILES	Gal4-VP16 FLuc	KinaseGlo FLuc	RORgamma inh
Cc1ccc(NC(=O)c2cc(N3C(=O)C=CC3=O)ccc2N2CCOCC2)cc1Cl	3.16µM*	-1.7%	5.62µM*
Cc1ccc(NC(=S)N/N=C/c2c(C)nn(-c3ccccc3)c2N2CCCC2)cc1	0.1µM*	x	u
Cc1ccc2cc(CCNC(=O)c3cccc([N+](=O)[O-])c3)c(=O)[nH]c2c1C	-14.8%	-3.3%	15.9%
CCS(=O)(=O)c1ncc(Cl)c(C(=O)Nc2ccc(C)cc2)n1	2µM*	x	5.01µM*
COc1cccc(CCNC(=O)C2CCC(=O)N(C3CC3)C2)c1OC (centres undefined)	1.3%	x	-7.9%
CN(C)S(=O)(=O)c1ccc(NC(=O)/C=C/c2ccccc2Cl)cc1	-9.9%	0.8%	0.501µM*
CCCN1CCN(CCCNC(=O)c2ccc(NC(=O)C3=C(C)OCCS3)cc2)CC1	-1.4%	x	-0.5%
CON(C)S(=O)(=O)c1cccc(C(=O)Oc2ccc(N(C)S(=O)(=O)c3ccccc3)cc2)c1	-7.1%	x	23.4%
CCOc1ccc(-n2nc3ccc(N)cc3n2)cc1	-27.1%	x	-37.5%
CN(C)CCCNC(NC(=O)c1cccs1)C(Cl)(Cl)Cl (centres undefined)	3.0%	-0.5%	-11.9%
COc1ccc(NC(=S)Nc2cccc([N+](=O)[O-])c2)cc1	-29.7%	1.2%	12.6µM*
Cc1ccc(CSc2n[nH]c(N)n2)cc1	1.3%	-3.7%	-0.1%
OCCN1CCN(C(=S)Nc2ccc(Oc3ccccc3)cc2)CC1	-2.5%	1.0%	1.1%
Cc1nc2ccccc2c(=O)n1/N=C/c1c(O)ccc2ccccc12	u	0.0%	12.6µM*
COc1ccc(/C=N/NC(=O)CC(=O)N/N=C/c2ccc(OC)cc2)cc1	-4.9%	-0.7%	0.1%
OC(CCc1cccc(Cl)c1)c1cccs1 (centres undefined)	5.9%	x	18.4%
O=c1c2c([nH]c3ccc(Br)cc13)CCCC2	u	-1.2%	-3.4%
Cc1ccc(/C=N/n2c(-c3ccco3)n[nH]c2=S)s1	u	2.0%	8.91µM*
CCC(=O)NC(=S)Nc1ccc(NC(=O)c2ccc(OC)cc2)cc1	-1.6%	0.1%	2.3%
CC(/C=C/c1ccc2c(c1)OCO2)=N/NC(=O)c1cccnc1	6.31µM*	-1.6%	3.55µM*
COc1nc(N/N=C/c2ccc(C)cc2)nc(N2CCCCC2)n1	2.8%	-4.0%	-38.3%
CCOC(=O)c1ccc(NC(=O)CSc2ccc(-c3ccncc3)nn2)cc1	-2.9%	-5.2%	2.2%
CC(C)CN1CC2(CCN(C(=O)c3csnn3)CC2)C1	6.7%	-0.6%	-3.2%
CCC(=O)NNc1nc2c(C)cccc2s1	u	-1.0%	11.2µM*
NC(=S)N/N=C/c1ccccc1OC(=O)c1cc2ccccc2oc1=O	7.08µM*	x	7.08µM*
SMILES	Gal4-VP16 FLuc	KinaseGlo FLuc	RORgamma inh
O=C(NNC(=S)Nc1ccc(Cl)cc1)c1ccccc1	-10.6%	x	u
COC(=O)c1cscc1S(=O)(=O)Cc1ccccc1	7.5%	x	9.2%
CCOc1cccc(CN(C)CC2CCCN(CCc3ccc(Cl)cc3)C2)c1O (centres undefined)	4.1%	x	u
COC(=O)[C@@H](NC(=O)N1CCc2nc(-c3ccccc3)c3c(c2C1)CO[C@@H](C)C3)C(C)C	x	-13.4%[7.66 µM]	x
O=S1(=O)CCN2N=C(C34CC5CC(CC(C5)C3)C4)SC2=N1	0.6%	5.1%	32.8%
COc1cc(CC(=O)N(c2ccccc2)c2nc(C)cs2)cc(OC)c1OC	9.7%	-1.3%	-1.9%
O=C1Cc2c([nH]c3ccc(Br)cc23)-c2ccccc2N1	25.1µM*	-3.2%	-5.3%
Cc1cc(N2CCN(c3ccc([N+](=O)[O-])c4cccnc34)CC2)c2ccccc2n1	7.08µM*	-2.8%	12.6µM*
Cc1ccc(Nc2cc(C)c3ccc(O)cc3n2)cc1C	u	x	-3.4%
O=[N+]([O-])/C=C1\C=CC=CN1Cc1ccc(Cl)cc1	0.9%	x	-9.6%
COc1ccc(OC)c(-n2c(-c3cccc(C)c3)n[nH]c2=S)c1	-29.4%	5.4%	2.51µM*
Cc1ccc2oc(-c3ccco3)nc2c1	-0.2%	-14.6%	-0.3%
Cc1cc(C(=O)NCc2ccccc2F)c2ccccc2n1	6.1%	x	-9.6%
Cc1cc(O)c(C(C)C)cc1CN1CCCCC1	x	1.1%[7.66 µM]	x
